DT40 TDP1 no CPT: qHTS for Inhibitors of human tyrosyl-DNA phosphodiesterase 1 (TDP1): qHTS in cells in absence of CPT | DT40 Tdp1-/- hTDP1 cells, no CPT, ATP luminescence, 48 h | Potency, µM (series often up to 46.2 µM), inactives show at the highest dose activity change, negative = growth inhibition, actives largely listed as inhibitors | hit rate 15% among 420,000 | AID 686978, 2013; note: potency is the fitted concentration of half-maximal effect; nearly all actives have a fitted effect of over 55% in size
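A cellular qHTS used chicken DT40 cells lacking endogenous Tdp1 but carrying stably transfected human TDP1. Compounds were applied without camptothecin, and cell growth kinetics were judged by ATP-dependent luminescence after ≥48 hr.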
TDP1 cell CPT: growth inhibition of DT40 Tdp1-/-;hTDP1 cells with camptothecin (screen for TDP1 inhibitors). AID 686979. Potency, µM (highest dose often 46.2 µM), inactives show at the highest dose activity change, negative = growth inhibition, usual class: inhibitors. hit rate 12% among 420,000. chicken DT40 Tdp1-/-;hTDP1 cells + 20 nM CPT, ATP luminescence, 48 h; note: potency is the fitted concentration of half-maximal effect; nearly all actives have a fitted effect of over 55% in size
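Cell growth measured by CellTiter-Glo luminescence after a minimum 48 h, 37 C compound exposure with 20 nM CPT in Tdp1-knockout DT40 cells stably expressing hTDP1, seeded 400/well; qHTS titration format.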
HT1080 IDH1KD tx: toxicity to HT-1080 IDH1 knockdown cells (counter line) | HT-1080 IDH1 knockdown viability, ATP luminescence, 48 h | Potency, µM (series often up to 46.1 µM), for inactives: top-dose activity, negative = toxicity, hits mostly cytotoxic | hit rate 2% among 360,000 | AID 686971;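 note: potency is the fitted concentration of half-maximal effect; 0% = DMSO wells and -100% = cell-free medium wells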
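Luminescent ATP read-out (CellTiter-Glo, 10 min at room temperature) after 48 h compound exposure at 37 °C gave viability of IDH1-knockdown HT-1080 cells. Activity was normalised to DMSO and cell-free wells, then fitted as concentration-response curves.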
IL1B secr inh: blocks inflammasome-driven IL-1 beta release. THP-1 LPS/ATP IL-1B secretion, AlphaLISA, 16 h; hits give low values. activity change, % at 57.5 µM. hit rate 4.7% among 360,000. AID 743279; in the data active = activity change below about -50%; inconclusive = mostly about -30% to -49%
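THP-1 cells pretreated 1 hr with compounds (up to 57.5 uM final), then stimulated with LPS (250 ng/mL final) plus ATP (1.25 mM final); secreted IL-1B measured by AlphaLISA after 16 hr, decreased signal indicating inhibition.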
HT1080-NT tox: kills 2HG-producing HT-1080-NT fibrosarcoma cells; AID 686970; Potency, µM (doses to about 46.1 µM), inactives show top-dose activity, negative = less viability, hits mostly cytotoxic; hit rate 1.6% among 360,000; HT-1080-NT fibrosarcoma viability, CellTiter-Glo ATP luminescence, 48 h;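 note: NT is the 2HG producing partner of a matched IDH1 knockdown line; potency is the fitted concentration of half-maximal effect; 0% = DMSO-treated cells and -100% = media-only wells without cells; nearly all actives have a fitted effect of over 55% in size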
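750 cells/well, RPMI + 5% FBS; 2 h settle, compound pin-transfer, 48 h at 37 degrees C. CellTiter-Glo 10 min RT, luminescence. Normalized to DMSO and media-only wells.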
Numbers without * were called inactive; ? = inconclusive; / = no result given; [ ] = another dose, or the depositor's remark. In the library only some 19% were active in any assay of this set; here they are far more common. Unless noted, calls come from the whole dose curve; as a rule, active = well fitted curve in the direction sought with a large enough effect; inconclusive = small, poorly fitted or top-dose-only effect, or another doubt; inactive = no such curve, though single readings can be large; an effect the other way counts as inactive or inconclusive. Unless noted, % is set by controls: 0 for no effect and ±100 for the full control effect.

SMILES | DT40 TDP1 no CPT | TDP1 cell CPT | HT1080 IDH1KD tx | IL1B secr inh | HT1080-NT tox
N#Cc1cccc(-c2ccc3ncnc(NCc4ccccc4)c3c2)c1 | 26µM* | ? | / | / | /
O=C(NCC1CCCO1)C1CC(=O)N(C2CCCC2)C1 (centres undefined) | 4% | 4% | 8% | 2 | 8%
COc1cc(/C=C/C(=O)OC(C)C(=O)Nc2ccc(Cl)cn2)ccc1OC(F)F (centres undefined) | 0% | 7% | 9% | -52* | -1%
Cn1c(=O)c2c(ncn2CC(=O)OCC(=O)c2ccc(F)c(F)c2)n(C)c1=O | 4% | -17% | -3% | 15 | 14%
Cc1nnsc1C(=O)NC1CCCCC1 | 0% | -8% | -5% | 19 | 15%
CCc1ccc(/C=N\NC(=O)c2ccc(Br)o2)s1 | 23µM* | ? | -16% | -8 | -1%
Cn1cc(C(=O)N/N=C/c2cccc(O)c2)ccc1=O | -8% | 0% | 7% | 5 | 10%
CCOc1cc(N2CCOCC2)c(OCC)cc1NC(=O)CN1C(=O)N(C)C2(CCCCC2)C1=O | 20% | 6% | -5% | -2 | 1%
CC1=C(C(=O)N2CCN(c3cccc(Cl)c3)CC2)C2(CCCCC2)OC1=O | 21µM* | ? | / | / | /
COc1ccc(-c2csc(C(NC(C)=O)c3cccc(F)c3)n2)cn1 (centres undefined) | ? | 15µM* | 29% | -16 | 19%
CC1=CC(c2ccc(Cl)cc2)n2nc(NC(=O)CCC(=O)O)nc2N1 (centres undefined) | -3% | 4% | -1% | 20 | 0%
COc1ccc(/C=C/c2nnc(NC(=O)CC(C)C)s2)cc1 | ? | ? | -21% | 16 | ?
CCN(CC)S(=O)(=O)c1cccc(C(=O)OCC(=O)C23CC4CC(CC(C4)C2)C3)c1 | 23µM* | ? | 1% | -6 | 2%
CCCCc1nc(SCC(=O)Nc2ccc(S(N)(=O)=O)cc2)n[nH]1 | -7% | -4% | 15% | 59 | ?
CCC(C)c1ccc(OCC(=O)Nc2cccc(-c3nc4ncccc4o3)c2)cc1 (centres undefined) | 16µM* | -89% | / | / | /
CC(C)(C)c1ccc(-n2ncc3c2CCCC3NC(=O)C2(C(N)=O)CC2)cc1 (centres undefined) | 1.8µM* | 5.8µM* | ? | ? | ?
CCOC(=O)c1c(NC(=O)CSc2nnnn2C)sc(C)c1-c1ccc(C)cc1 | 16µM* | ? | 8.9µM* | ? | ?
CC(=O)Nc1ccc(Sc2ccc([N+](=O)[O-])o2)cc1 | 2.6µM* | 2.6µM* | 5.8µM* | -97* | 4.1µM*
Cc1cc(-c2nnc3sc(C4CCCCC4)nn23)n[nH]1 | -20% | ? | 21% | -21 | 19%
CCC(CC)C(=O)NC1CC(=O)N(c2ccc3c(c2)OCCO3)C1 (centres undefined) | -12% | -13% | / | / | /
CC(C)(C)[C@@H]1COC(=O)[C@@H](NC(=O)OCC2c3ccccc3-c3ccccc32)C/C=C\C[C@@H](CC(=O)NCCO)C(=O)N1 | 12µM* | 18µM* | -2% | 30 | 7%
COCCOC(=O)Cn1nnc2sc(-c3ccccc3)cc2c1=O | -14% | -24% | / | / | /
Cc1ccc(S(=O)(=O)N2CCCN(C(=O)c3ccc(-n4nccc4C)cc3)CC2)cc1 | ? | ? | 3% | -3 | 5%
CCOc1ccccc1C(=O)NCC(=O)NCCSc1ccc(Br)cc1 | ? | ? | -7% | -28 | -4%
O=c1c(CCc2ccccc2)nc2cnc(Nc3ccccc3)nc2n1Cc1cccs1 | -20% | 6% | / | / | /
SMILES | DT40 TDP1 no CPT | TDP1 cell CPT | HT1080 IDH1KD tx | IL1B secr inh | HT1080-NT tox
C#CCOCCOCCOCCNc1nc(N2CCN(C(=O)CCCCCCCCCCNC(=O)[C@H](CO)n3cc(CCCSC)nn3)CC2)nc(N2CCN(C(=O)CCCCCCCCCCNC(=O)[C@H](CCCCN)n3cc(CCO)nn3)CC2)n1 | ? | ? | -17% | -61* | -10%
CC(=O)c1ccc(NC(=S)NC(C)c2ccc(Cl)cc2Cl)cc1 (centres undefined) | 29µM* | ? | ? | -73* | ?
N#CC(=C1C=CC(=NO)C(Cl)=C1)c1ccccc1 | 1.3µM* | 0.65µM* | 5.8µM* | -98* | 7.3µM*
COc1ccccc1CN(C)C(=O)c1ccccc1Sc1ccccc1C#N | ? | ? | -14% | 13 | -5%
O=C1CCC[C@@H]2Cc3nc4ccc(Cl)cc4cc3[C@@H]3CCN1[C@H]23 | ? | ? | 9% | 14 | 13%
CCCCCCN1C[C@H](O)[C@@H](n2cc(COC(=O)c3ccccc3)nn2)C[C@@H]1c1ccc(Cl)cc1 | ? | ? | -22% | 45 | ?
COc1ccc(/C=C2\CCc3ccccc3C2=O)cc1Cn1cccn1 | ? | 21µM* | -16% | ? | -5%
CCc1ccccc1NC(=O)CSc1nnc(-c2cc(C)[nH]n2)n1N | 17% | -9% | 7% | 4 | 3%
Cc1cc(C(=O)N2CCN(C(c3ccccc3)c3ccccc3)CC2)on1 | 23µM* | 8.2µM* | -6% | -17 | -7%
Cc1noc(C)c1C(=O)Nc1ccc(-c2nnc3n2CCCCC3)cc1 | -6% | -17% | -1% | -5 | 14%
CCCCCCCCN1C(=O)[C@H](CC(=O)NCc2ccc(OC)c(OC)c2)C[C@@]2(C(=O)OC)CC(C)(C)CC=C12 | 18µM* | 18µM* | ? | -78* | ?
O=C(Nc1ccccc1)c1ccc(Br)c(S(=O)(=O)N2CCCCC2)c1 | 21µM* | 18µM* | / | / | /
c1ccc(N2CCN(Cc3ccnc4ccccc34)CC2)cc1 | 21µM* | 26µM* | ? | -24 | -4%
Cc1ccc(-c2nnc(SCC(=O)N/N=C/c3c(C)nn(-c4ccccc4)c3C)n2-c2ccc(C)cc2)cc1 | ? | ? | -26% | 2 | -24%
CCCn1cc(S(=O)(=O)c2ccc(OC)cc2)c(=O)c2cc(F)c(N3CCCC(C)C3)cc21 (centres undefined) | 18µM* | ? | / | / | /
COc1ccc(-c2nc3cc(NC(=O)Cc4ccc(Cl)cc4)ccc3o2)cc1OC | 13µM* | 16µM* | / | / | /
COc1cc(Cl)c(NC(=O)CN(C)S(=O)(=O)c2ccc3[nH]c4c(c3c2)CCCC4)c(OC)c1 | 18µM* | 23µM* | / | / | /
O=C(Nc1cccc(C(F)(F)F)c1)c1csc(-c2ccncc2)n1 | ? | -10% | -4% | ? | -6%
Cc1ccc(CNC(=O)Cn2c(-c3cccs3)cc3cc(Cl)ccc32)cc1 | 23µM* | ? | / | / | /
CC(C)(C)C1CCC2(CC1)CC(=O)c1ccccc1O2 (centres undefined) | -25% | -5% | 9% | 1 | 15%

High-throughput results deposited in PubChem BioAssay by National Center for Advancing Translational Sciences (NCATS).
